# Measured values from PubChem BioAssay (Tox21).
# Records with an inconclusive call do not appear. Entries that show only a call come without a potency. Unmarked numbers belong to inactive results. Calls of active or inactive are those of the source. Calls follow the shape of the dose curve; as a rule, active = well fitted inhibition curve with a large enough effect in the signal ratio in the repeat runs, with a control signal flat; inconclusive = weak or mixed curves, or effect the other way; inactive = flat fitted curve, though single readings scatter; the % refers to the signal ratio.
# Molecular target: D(2) dopamine receptor (Homo sapiens) (UniProt P14416)
# Sequence (P14416 whole entry, looked up): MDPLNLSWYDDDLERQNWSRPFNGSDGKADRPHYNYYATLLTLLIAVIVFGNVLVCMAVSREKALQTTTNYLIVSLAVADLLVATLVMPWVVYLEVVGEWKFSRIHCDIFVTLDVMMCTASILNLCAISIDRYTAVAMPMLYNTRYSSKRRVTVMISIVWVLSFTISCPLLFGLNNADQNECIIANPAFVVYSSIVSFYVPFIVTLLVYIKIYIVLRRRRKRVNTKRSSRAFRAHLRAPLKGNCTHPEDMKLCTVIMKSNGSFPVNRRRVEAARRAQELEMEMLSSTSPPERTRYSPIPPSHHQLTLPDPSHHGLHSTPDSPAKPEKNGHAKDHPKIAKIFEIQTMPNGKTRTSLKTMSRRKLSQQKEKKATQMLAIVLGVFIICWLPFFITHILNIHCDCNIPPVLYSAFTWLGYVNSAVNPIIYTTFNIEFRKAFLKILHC
# Assay: Dopamine D2 receptor (DRD2) small molecule antagonists, cell-based qHTS assay (AID 1963595)
# Settings: HEK293-DRD2 cAMP HTRF antagonist mode; series mostly up to 92.4 µM
# Description: National Center for Advancing Translational Sciences [NCATS]
# Division of Preclinical Innovation [DPI]
# U.S. Environmental Protection Agency [EPA]
# National Institutes of Environmental Health Sciences [NIEHS]
# National Toxicology Program [NTP]
# U.S. Food and Drug Administration [FDA]
# DRD2 is the D2 subtype of the dopamine receptor, which is coupled to Gi subtype of G protein-coupled receptor. This G protein-coupled receptor inhibits adenylyl cyclase activity. The DRD2-HEK293 cell line stably expressing D2 dopamine receptor can be used for screening agonists and antagonists of interactions between D2 and its ligands. The Hek293-DRD2 cAMP assay is based on HTRF technology. It measures changes of cAMP accumulation in response to Gi coupled GPCR activation or inhibition.
# Tox21 Assay Protocol Summary:
# DRD2-Hek293 cells were dispensed at 600 cells/3uL/well in 1536-well white plates using a Multidrop Dispenser. After the assay plates were incubated at a 37 C/5% CO2 incubator for 24 h, 1 uL of Ro20-1724 at final concentration of 0.1 mM was transferred to the assay plate by a Flying Reagent Dispenser. Following Ro20-1724 addition, 23 nL of compound dissolved in DMSO, positive controls or DMSO only was added to the assay plates via Wako pintool station. The assay plates were incubated at room temperature for 10 min. Next, 1 uL of mixture of NKH477 (final concentration at 200 nM) and quinpirole (final concentration at 12 nM) was added into the plates. After the assay plates were incubated at room temperature for an additional 30 min, 2.5 ul/well of cAMP-d2 and 2.5 ul/well of anti-cAMP-cryptate were added respectively into the assay plates using a Flying Reagent Dispenser. The plates were incubated at room temperature for 1 h. The fluorescence intensity in the plates was measured at 340 nm excitation and 665 & 620 nm emission by an Envision plate reader.
# Potency is read from the fitted curve at half-maximal effect.
Structure (SMILES),Potency,"activity change, negative = inhibition"
CC(=O)OCC1=C(C(=O)O)N2C(=O)[C@@H](NC(=O)CSc3ccncc3)[C@H]2SC1,inactive,–
Cc1c(F)c(N2CCNC(C)C2)cc2c1c(=O)c(C(=O)O)cn2C1CC1 (stereo not given),inactive,–
CC=O,inactive,–
CCN(CC)c1ccc(N=Nc2ccccc2)cc1,inactive,–
c1cc(OCC2CO2)cc(OCC2CO2)c1 (stereo not given),inactive,–
Cc1ccccc1Br,inactive,–
Nc1ccc(F)cc1F,inactive,–
CC(=O)c1ccc([N+](=O)[O-])cc1,inactive,–
COc1ccc(S(=O)(=O)N2C(=O)[C@@](c3ccccc3OC)(N3C[C@H](O)C[C@H]3C(=O)N(C)C)c3cc(Cl)ccc32)c(OC)c1,inactive,–
CC1(C)O[C@@H]2C[C@H]3[C@@H]4C[C@H](F)C5=CC(=O)C=C[C@]5(C)[C@H]4[C@@H](O)C[C@]3(C)[C@]2(C(=O)CO)O1,inactive,–
CC[C@H]1OC(=O)[C@H](C)[C@@H](O[C@H]2C[C@@](C)(OC)[C@@H](O)[C@H](C)O2)[C@H](C)[C@@H](O[C@@H]2O[C@H](C)C[C@H](N(C)C)[C@H]2O)[C@](C)(O)C[C@@H](C)/C(=N\OCOCCOC)[C@H](C)[C@@H](O)[C@]1(C)O,inactive,–
CSc1ccc(O)cc1C,inactive,–
CCCCCC,inactive,–
S=C(S)NCCNC(=S)S,inactive,–
NCCCCCCNCCCCCCN,inactive,–
CC(=O)OCC(=O)[C@@]1(O)CC[C@H]2[C@@H]3CCC4=CC(=O)CC[C@]4(C)[C@H]3C(=O)C[C@@]21C,inactive,–
CC(CN(C)C)CN1c2ccccc2CCc2ccccc21 (stereo not given),23.7 µM (active),–
COCc1nnc(-c2ccc[n+]([O-])c2)n1-c1c(Cl)c(Cl)cc2[nH]c(=O)c(=O)[nH]c12,inactive,–
CCN1CCN(C(=O)N[C@@H](C(=O)N[C@@H]2C(=O)N3[C@@H]2SC(C)(C)[C@H]3C(=O)O)c2ccccc2)C(=O)C1=O,inactive,–
CCCC(=O)OCCC(C)CCC=C(C)C (stereo not given),inactive,–

Structure (SMILES),Potency,"activity change, negative = inhibition"
OCCc1ccncc1,inactive,–
CCCCCCOC(=O)NC(=N)c1ccc(NCc2nc3cc(C(=O)N(CCC(=O)OCC)c4ccccn4)ccc3n2C)cc1,inactive,–
C=CC(=O)OCC1CC2CC1C1CCC(COC(=O)C=C)C21 (stereo not given),inactive,–
CCCC(=O)O[C@]1(C(=O)COC(=O)CC)CC[C@H]2[C@@H]3CCC4=CC(=O)CC[C@]4(C)[C@H]3[C@@H](O)C[C@@]21C,–,-0.509% [at 18.9 µM]
NCCNC(=O)c1ccc(Cl)cn1,inactive,–
CCCCCCCCS(=O)C(C)Cc1ccc2c(c1)OCO2 (stereo not given),inactive,–
Cc1nc([N+](=O)[O-])cn1-c1ccc([N+](=O)[O-])cc1,inactive,–
CCCC(CCC)(C(=O)OCC)C(=O)OCC,inactive,–
CCCCC(CC)CN1CN(CC(CC)CCCC)CC(C)(N)C1 (stereo not given),inactive,–
O=S(=O)(O)c1ccc(Nc2nc(Nc3ccc(/C=C/c4ccc(Nc5nc(Nc6ccc(S(=O)(=O)O)cc6)nc(N(CCO)CCO)n5)cc4S(=O)(=O)O)c(S(=O)(=O)O)c3)nc(N(CCO)CCO)n2)cc1,inactive,–
C/C(CC(C)C)=N\O,inactive,–
CCCCC(CC)COS(=O)(=O)O (stereo not given),inactive,–
COP(=O)(O)OP(=O)(O)OC,inactive,–
CC(=O)OC(C)OC(=O)C(C)c1ccc(-c2ccccc2)c(F)c1 (stereo not given),inactive,–
C=Cc1ccc(C(C)(C)C)cc1,inactive,–
C=CC(=O)OCCCCCCOC(=O)C=C,inactive,–
Nc1nc(Cl)cc(Cl)n1,inactive,–
CCC(C)(CCC(C)C)C(=O)O (stereo not given),inactive,–
C=C(C)C(=O)OCCCCCCCCCCCCCCCCCC,–,-0.773% [at 18.9 µM]
CCCCN,inactive,–
